Screening results deposited in PubChem BioAssay by Broad Institute.
Sampled rows, rich in hits. Any-hit rate of the full collection: about 2.1%.
ID4 binder – ID4 (human) binding | small molecule microarray, Flag-ID4 binding, fluorescence F/B | calls only | hit rate 1.2% among 31,000; call rule not given here;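 note: a binder raises fluorescence above local background on the spot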
Target sequence (P47928 whole entry, looked up): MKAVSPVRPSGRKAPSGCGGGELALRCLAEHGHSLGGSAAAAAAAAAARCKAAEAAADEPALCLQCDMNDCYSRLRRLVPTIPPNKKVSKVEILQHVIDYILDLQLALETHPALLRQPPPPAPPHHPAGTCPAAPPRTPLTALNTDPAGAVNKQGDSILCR
STK33 kin inh – human STK33 kinase inhibition | Q9BYT3 | ADP-Glo luminescence, MBP substrate | inhibition, % at 12.5 µM | hit rate 0.44% among 27,000; in the data active = inhibition above about 20%; inconclusive = no clear call, values can overlap the other calls
mut p53 react – mutant p53 pathway reactivation; SW480 PUMA-promoter luciferase; activation, % at 9.98 µM; AID 624151; hit rate 1.5% among 28,000; in the data active = activation above about 52%; inconclusive = no clear call, values can overlap the other calls
A number is an active result; i = inactive; ? = inconclusive; nt = no result shown; + = active, no number.

SMILES	ID4 binder	STK33 kin inh	mut p53 react
O=C(/C=C/c1ccccc1)CC(O)CCc1ccccc1 (stereo not given)	i	i	i
COc1ccc(NC(=S)NCc2cccnc2)cc1OC	i	i	i
COc1ccc(NC(=O)c2c(-c3ccccc3)csc2NC(=O)CN2CCOCC2)cc1	i	i	i
C=CCN1C(=O)/C(=C2\SC(N3CCCCC3)=NC2=O)c2ccccc21	i	nt	68
CSc1cccc(NC(=O)CSc2nnc(-c3cccc(C)c3)o2)c1	i	i	103
CCc1ccc(NC(=O)CSc2nnc(C)n2-c2ccccc2)cc1	i	i	i
COc1ccccc1C(=O)n1nc(-c2ccccc2)nc1NCc1ccco1	i	i	i
O=C(CNS(=O)(=O)c1cc(Cl)ccc1Cl)Nc1ccc2c(c1)OCCO2	i	i	i
COC(=O)Cc1c(C)c2cc(Cl)c(OC(C)C(C)=O)cc2oc1=O (stereo not given)	i	i	68
COc1ccc(-c2nc3cc(C(C)C)ccc3o2)cc1NC(=O)COc1ccc(C)cc1	i	i	64
CCOc1ccc(NC(=O)CN2C(=O)c3ccccc3S2(=O)=O)cc1	i	i	i
Cc1noc(C)c1NC(=O)N(C)C[C@H]1OCCCC[C@@H](C)Oc2ccc(NS(=O)(=O)c3cccs3)cc2C(=O)N([C@H](C)CO)C[C@H]1C	+	nt	i
Cc1nc2ccccc2n1CC(O)COc1ccc(C(=O)O)cc1 (stereo not given)	i	i	i
COc1ccc(NC(=O)NCc2ccccn2)cc1OC	i	i	i
CC(=O)Nc1ccc(OCC(O)CNC2CCCC2)cc1 (stereo not given)	i	i	i
CCn1c(SCC(=O)Nc2c(C)cccc2C)nnc1-c1cnccn1	+	i	i
Cc1nc2ccccc2n1CC(O)COc1ccccc1Cl (stereo not given)	i	i	i
CC1CCc2c(sc3nc(SC(C)C(=O)Nc4ccccc4)nc(N)c23)C1 (stereo not given)	i	i	118.4
COc1ccc(/C=C/C(=O)c2cc(O)ccc2O)cc1	nt	i	nt
N#Cc1ccc(Oc2ccc(C(=O)OCc3cccc(C(=O)c4ccccc4)c3)cc2)cc1C#N	i	i	i
Cc1cccc(OCC(=O)Nc2cccc(-c3nc4ccccc4s3)c2)c1C	i	i	95
COC(=O)c1ccccc1NC(=O)Cc1coc2c(C)c(C)ccc12	i	i	i
CCN(CC(=O)Nc1ccccc1OC)S(=O)(=O)c1ccc2ccccc2c1	i	i	i
CC(C)(C)c1cc(/C=C(\C#N)C(N)=S)cc(C(C)(C)C)c1O	i	i	i
CC1CCc2c(sc3ncnc(SCCO)c23)C1 (stereo not given)	i	i	i
SMILES	ID4 binder	STK33 kin inh	mut p53 react
COc1ccc2nc(Nc3nc(CSc4ccc(Cl)cc4)cc(=O)[nH]3)nc(C)c2c1	i	i	i
CCOc1ccc(NC(=O)C(C)Sc2nnnn2-c2ccccc2)cc1 (stereo not given)	i	i	i
Cc1cc(C)nc(NS(=O)(=O)c2ccc(NC(=O)c3ccc(C(=O)c4ccccc4)cc3)cc2)n1	+	i	i
O=C(CSc1nccc(=O)[nH]1)Nc1cccc(F)c1	i	i	i
Cc1cc(=O)oc2cc(NC(=S)NCc3cccnc3)ccc12	+	i	75
O=C(NCc1ccccn1)c1cc(-c2ccccc2)on1	i	i	93
CCC1=C/C(=C\N(C)c2ccccc2)C(=O)S1	i	nt	75
O=S(=O)(NCC1CCN(Cc2ccc(OCCO)cc2)CC1)c1ccccc1	nt	i	nt
COc1ccc2nc3c(cc2c1)c(=O)n(C)c(=O)n3C	nt	i	nt
Cc1ccc(N2CC(C(=O)Nc3ccc(S(=O)(=O)NCC4CCCO4)cc3)CC2=O)cc1 (stereo not given)	+	i	i
Cc1cc(C)nc(SCc2csc(N)n2)n1	+	i	i
O=C(OCc1cccc(C(=O)c2ccccc2)c1)c1ccc(-c2nnc(-c3ccccc3)o2)cc1	i	i	71
Cc1ccc2c(c1)c1nnc(SCCN3CCCCC3)nc1n2C	i	i	i
COCCNC(=O)c1ccccc1NC(=O)Nc1ccc(Cl)cc1	i	i	61
Cc1ccc(-c2csc3ncnc(SCC(=O)Nc4ccc(N(C)C)cc4)c23)cc1	i	i	i
COC(=O)CSc1nc(C)cc(C)n1	i	i	i
Cc1ccc(Cl)c(OCC(O)Cn2cnc3ccccc32)c1 (stereo not given)	i	i	?
COc1ccc2nc(NC3=NC(c4ccccc4)CC(=O)N3)nc(C)c2c1 (stereo not given)	+	i	i
COc1cccc2cc(C(=O)Nc3cccc(Cn4cccn4)c3)c(=O)oc12	i	i	57
CCCC(=O)n1nc(-c2ccccc2)nc1NCc1ccco1	i	i	i
O=C(NCc1ccco1)c1cccc(S(=O)(=O)N2CCCCCC2)c1	i	i	i
O=C(COc1cc(Cl)c(Cl)cc1Cl)NCc1ccco1	i	i	56.2
C[C@@H]1C[C@@H]2O[C@H]2/C=C/C=C\C(=O)Cc2c(Cl)c(O)cc(O)c2C(=O)O1	nt	i	nt
C[C@@H]1O[C@@H](OC[C@H]2O[C@@H](OCc3ccccc3)[C@H](O)[C@@H](O)[C@@H]2O)[C@H](O)[C@H](O)[C@H]1O	nt	i	i
COC(=O)c1sc2nc(-c3ccccc3)nc(Nc3nc(C)cc(C)n3)c2c1C	i	i	?
SMILES	ID4 binder	STK33 kin inh	mut p53 react
COC(=O)CCCC(=O)Nc1ccc([N+](=O)[O-])cc1	i	i	i
COc1c(O)c(O)cc2ccc3cccc(O)c3c12	nt	i	nt
O=C(COc1ccc(Br)cc1)Nc1cccc(-c2nnc(-c3ccccc3)o2)c1	i	i	109.3
CC(=O)NNC(=O)N1Cc2ccccc2Oc2ccc(Cl)cc21	+	nt	i
Cc1c(NC(=O)COc2ccc(Br)cc2)cccc1-c1nc2ccccc2s1	i	i	i
COc1ccc(S(=O)(=O)N(C)CC(=O)Nc2cccc([N+](=O)[O-])c2)cc1Cl	i	i	i
COc1ccccc1/C=C/C(=O)N1CCCC(c2ccccc2)C1 (stereo not given)	i	nt	101.4
COC(=O)c1c(NC(=O)CSc2nnc3ccccn23)sc(C)c1C	+	i	i
O=C(/C=C/c1ccc(O)cc1)CC(=O)/C=C/c1ccc(O)cc1	nt	120.0	i
Cc1cc(C)c(S(=O)(=O)N(C)CC(=O)Nc2ccc3c(c2)OCCO3)c(C)c1	i	?	i
COc1cc2c(ccc3cc(OC)c(OC)c(O)c32)cc1O	i	30	nt
O=C1Cc2c([nH]c3ccc(Br)cc23)-c2ccccc2N1	nt	i	nt
Cc1c(Br)c([N+](=O)[O-])nn1C(C)C(=O)Nc1ccccc1C(F)(F)F (stereo not given)	i	i	i
C[C@H](CO)N1C[C@H](C)[C@@H](CN(C)C)Oc2ncc(-c3ccncc3)cc2C1=O	i	nt	i
